Source: PubChem (National Center for Advancing Translational Sciences (NCATS))
Shown is part of a subset that was picked to be rich in hits.
FBPA Giardia inh: blocks Giardia fructose-bisphosphate aldolase activity | A8B2U2 | purified Giardia FBPA | Potency, µM (highest dose often 59.6 µM), inactives show at the highest dose activity, negative = inhibition, actives largely listed as inhibitors | actives 0.71% (n = 290,000) | AID 2451; further: potency means the concentration at half of the fitted maximal effect; on the % scale 0 is the no-effect control and ±100 the full control effect; nearly all actives have a fitted effect of over 55% in size
Target sequence (A8B2U2 whole entry, looked up): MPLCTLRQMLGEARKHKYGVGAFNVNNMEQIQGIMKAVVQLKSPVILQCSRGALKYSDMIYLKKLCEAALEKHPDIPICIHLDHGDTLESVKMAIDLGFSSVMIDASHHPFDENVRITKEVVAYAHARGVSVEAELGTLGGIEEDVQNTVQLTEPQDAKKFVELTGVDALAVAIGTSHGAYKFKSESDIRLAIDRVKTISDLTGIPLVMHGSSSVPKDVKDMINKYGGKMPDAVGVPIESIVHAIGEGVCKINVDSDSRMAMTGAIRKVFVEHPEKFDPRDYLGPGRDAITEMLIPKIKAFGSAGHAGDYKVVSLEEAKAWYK
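Giardia FBPA (40 nM reagent) was preincubated 10 min at RT with compound (up to 57.5 uM final), then substrate plus GAPDH/TPI/NAD/arsenate coupling system with diaphorase/resazurin was added; resorufin fluorescence (525/598 nm) was read after 20 min.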
LmPK inhibitor: inhibitors of Leishmania mexicana pyruvate kinase | Potency, µM (titrated, usually from 57.5 µM), inactives show at the highest dose activity change, negative = inhibition, usual class: inhibitors | Q27686 | actives 0.37% (n = 290,000) | AID 1721 | purified LmPK, Kinase-Glo ATP luminescence, 1 h; further: potency means the concentration at half of the fitted maximal effect; on the % scale 0 is the no-effect control and ±100 the full control effect
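Kinase-Glo luminescence read after 1 h RT reaction of 0.1 nM LmPK with 0.5 mM PEP and 0.1 mM ADP. Activity scaled between uninhibited and enzyme-free controls.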
TbPYK inhibitor: inhibitors of Trypanosoma brucei pyruvate kinase | Q57TT1 | TbPYK enzyme, Kinase-Glo Plus ATP luminescence, 45 min | Potency, µM (top dose mostly 76.8 µM), for inactives: top-dose activity, negative = inhibition, most hits filed as inhibitors | actives 0.12% (n = 410,000); further: potency means the concentration at half of the fitted maximal effect; on the % scale 0 is the no-effect control and ±100 the full control effect; nearly all actives have a fitted effect of over 50% in size
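In this concentration-response screen, enzyme-free wells defined baseline while DMSO plates tracked drift. Each reaction combined TbPYK, substrate, compound and 130 uM ADP for 45 min at room temperature. Kinase-Glo Plus luminescence gave the signal.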
RE007 growth inh: less growth of the S. pombe RE007 Vpr strain. S. pombe RE007 Vpr strain, BacTiter-Glo ATP luminescence, 24 h. Potency, µM (highest dose often 92.2 µM), for the others: at the top dose activity change, negative = less growth, hits mostly inhibitors. AID 651644. actives 0.21% (n = 360,000); active means well fitted falling curve with a large enough effect; inconclusive means small, poorly fitted or top-dose-only effect; inactive means no such curve, though single readings can be large or run the other way; further: potency means the concentration at half of the fitted maximal effect; on the % scale 0 is the no-effect control and ±100 the full control effect; nearly all actives have a fitted effect of over 50% in size
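Fission yeast strain RE007, carrying one chromosomally integrated HIV-1 vpr copy, was seeded at OD 0.01 in PMG+AL medium with 23 nL pinned compound. After 24 h at 30 °C and 99% humidity, viability was read by BacTiter-Glo luminescence.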
Shiga inhibitor: blocks Shiga toxin action in Vero cells; Vero cells, Shiga toxin protein synthesis inhibition reporter; inhibition, % at 38.7 µM; actives 9.2% (n = 290,000); in the data active means inhibition mostly above about 28%, no sharp cut-off; inactive means mostly below about 43%; further: 0% is about no effect
CHX counter: affects cycloheximide protein synthesis inhibition readout, counter-screen; max response, %; AID 2314; cell reporter, cycloheximide protein synthesis inhibition counterscreen; actives 12% (n = 300,000); in the data active means max response mostly above about 13%, no sharp cut-off; inactive means mostly below about 14%; further: read at 38.3 µM for the half of the compounds with a filed dose; 0% is about no effect
Numbers without * were called inactive. Unless noted, the call rests on the fitted dose curve; in most records, active means well fitted curve in the direction sought with a large enough effect; inconclusive means small, poorly fitted or top-dose-only effect, or another doubt; inactive means no such curve, though single readings can be large; an effect the other way counts as inactive or inconclusive.

O=C(c1cccs1)N1CCOCC1 was read as FBPA Giardia inh 11%, LmPK inhibitor 3%, TbPYK inhibitor 8%, RE007 growth inh -11%, Shiga inhibitor 16 and CHX counter -1.
Screening O=C(c1ccccc1F)N1c2nc(-c3ccco3)nn2C2(CCCCC2)[C@@H]2CCCC[C@@H]21 returned TbPYK inhibitor -19%.
Cc1ccc(CCNC(=O)c2ccc(CNS(=O)(=O)c3ccc(F)cc3)cc2)cc1 was read as TbPYK inhibitor -2%.
Screening CC(=O)Nc1cccc(N2C(=O)CC(N3CCC(C(=O)N4CCCCC4)CC3)C2=O)c1 (centres undefined) returned FBPA Giardia inh 2%, LmPK inhibitor -6%, TbPYK inhibitor -9%, RE007 growth inh 12%, Shiga inhibitor -10 and CHX counter 1.
For CCn1c(NCc2cccs2)nc2ccccc21 the results were FBPA Giardia inh 1%, LmPK inhibitor 0%, TbPYK inhibitor -5%, RE007 growth inh -28%, Shiga inhibitor 26 and CHX counter 10.
`O=C(CC1Sc2ncnn2C1=O)Nc1ccccc1` (centres undefined) gave FBPA Giardia inh inconclusive, LmPK inhibitor 9%, TbPYK inhibitor -14%, RE007 growth inh -15%, Shiga inhibitor -8 and CHX counter 17*.
For COc1ccccc1N1CCN(C(=O)CSc2ncccc2-c2nc3ccccc3[nH]2)CC1 the results were FBPA Giardia inh -1%, LmPK inhibitor -1%, TbPYK inhibitor 5%, RE007 growth inh -3%, Shiga inhibitor 14 and CHX counter 21*.
For C/C(=N\NC(=O)c1ccc(Cn2cc(Br)cn2)o1)c1cccc(NC(=O)C(C)C)c1 the results were FBPA Giardia inh 3%, LmPK inhibitor -1%, TbPYK inhibitor 3%, RE007 growth inh -13%, Shiga inhibitor 9 and CHX counter 20*.
`C[C@]12CC[C@H]3C(=CCc4cc(O)ccc43)[C@@H]1CCC2=O` gave FBPA Giardia inh -17%, LmPK inhibitor -2%, TbPYK inhibitor -11%, RE007 growth inh -25%, Shiga inhibitor 34 and CHX counter 16*.
Screening c1ccc(OCc2nc(-c3cccs3)no2)cc1 returned FBPA Giardia inh 0%, LmPK inhibitor 1%, TbPYK inhibitor 2%, RE007 growth inh -24%, Shiga inhibitor 76* and CHX counter 45*.
Screening O=C(O)c1ccc(-c2ccc(/C=N/Nc3ccc([N+](=O)[O-])cc3)o2)cc1 returned FBPA Giardia inh -18%, LmPK inhibitor -2%, TbPYK inhibitor 1%, RE007 growth inh 1%, Shiga inhibitor 92* and CHX counter 16*.
`O=C(N/C(=C/c1ccccc1)C(=O)N1CCCCC1)c1ccccc1` gave LmPK inhibitor -10%, TbPYK inhibitor 0%, RE007 growth inh 4%, Shiga inhibitor 51* and CHX counter 96*.
CCC1=C2CC[C@H]3C(=O)N(c4ccccc4)C(=O)[C@H]3[C@H]2[C@@]2(Cc3ccccc3)C(=NCCOC)OC(=O)N2C1=O was read as FBPA Giardia inh -2%.
Clc1ccccc1-c1nnc(-c2ccccc2CNc2ccc(Br)cc2)o1 was read as TbPYK inhibitor -8%.
Screening COc1ccc(NC(=O)CSc2nc3c([nH]c4ccccc43)c(=O)n2-c2ccccc2)c(OC)c1 returned TbPYK inhibitor -9%.
Screening Nc1nc(-c2cccc(Br)c2)cs1 returned FBPA Giardia inh -5%, LmPK inhibitor -4%, TbPYK inhibitor 0%, RE007 growth inh 14µM*, Shiga inhibitor 82* and CHX counter 46*.
For CCN(CC)c1ccc(NC(=O)C2CCN(S(=O)(=O)c3cnc[nH]3)CC2)c(C)c1 the results were TbPYK inhibitor -8%.
Screening Cn1ccsc1=NC(=O)c1cccc(OC(F)F)c1 returned FBPA Giardia inh 9%, LmPK inhibitor -3%, TbPYK inhibitor -7%, RE007 growth inh -27%, Shiga inhibitor 92* and CHX counter 45*.
